Assay outcomes deposited in PubChem BioAssay by several laboratories.
The list is not random: actives were taken first. Their share in the collection is about 3.6%.
EBV LMP1 NFkB – reduces LMP1-driven NF-kappaB luciferase signal | LMP1-induced NF-kappaB luciferase reporter cells, luminescence | inhibition, % at 12.5 µM | actives 0.69% (n = 350,000) | AID 504558; in the data active = inhibition above about 41%; inconclusive = no clear call, values can overlap the other calls
LGR2 inh – Drosophila LGR2 receptor signaling inhibition; HEK293 LGR2, CRE-luciferase, bursicon-stimulated, 4 h; inhibition, % at 9.99 µM; actives 0.35% (n = 380,000);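 active = drop in luminescence signal, shown as inhibition above about 50% in the replicate tests, limit read from the data, passing the limit was not always enough; inconclusive = probably only some replicates passing the limit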;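 note: agonist challenge used bursicon conditioned medium at about half maximal strength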
TROY NFkB inh – blocks TROY-dependent signaling in reporter cells; Q293 LMP1-TROYcd NF-kB luciferase reporter, 4 h; inhibition, % at 10 µM; actives 0.98% (n = 360,000); AID 1347056;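 active = compounds whose plate-normalised and pattern-corrected inhibition of the luciferase reporter signal at the single screening dose is 50% or more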
HSF1 inh – HSF1 inhibition; actives 0.77% (n = 300,000); activity change, negative = inhibition, % at 7.5 µM (by protocol); AID 2098; NIH3T3-HGL HSE-luciferase, MG132-induced, luminescence 8 h; stronger effect = lower value;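 active = more than half of replicate wells show activity change below -50%, luminescence cut by over half; inconclusive = some wells, but at most half, below -50%; inactive = no replicate well below -50%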;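 note: luciferase reports HSF-1 transcriptional activity via heat shock element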
TWEAK-Fn14 inh – inhibitors of TWEAK-Fn14 interaction signaling. TWEAK-stimulated Fn14 reporter cells, luciferase luminescence, 8 h. inhibition, % at 10 µM. AID 1159606. actives 2% (n = 360,000); in the data active = inhibition above about 50%
HSF1 activator – increases HSF-1 driven luciferase reporter signal | activation, % at 9 µM | NIH3T3-HGL HSF-1 luciferase reporter, MG132, 8 h; 100% = twice DMSO control signal | actives 1.7% (n = 300,000);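 active = mean replicate activation of at least 50% with a set share of replicates each reaching 50%; inconclusive = only one of those two conditions met; inactive = mean below 50% and too few replicates reaching it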
A number is an active result; i = inactive; ? = inconclusive; nt = no result given.

SMILES	EBV LMP1 NFkB	LGR2 inh	TROY NFkB inh	HSF1 inh	TWEAK-Fn14 inh	HSF1 activator
C/C=C/c1cnc2c(c1)C(=O)N([C@H](C)CO)C[C@H](C)[C@@H](CN(C)C(=O)C1CCC1)O2	nt	i	nt	nt	nt	nt
CO[C@@H]1CN(C)C(=O)c2ccc(NC(=O)Nc3ccccc3)cc2OC[C@H](C)N(CC2CC2)C[C@@H]1C	nt	i	nt	nt	nt	nt
Cc1[nH]c2ccccc2c1C(=O)CSC(=S)N1CCCCC1	i	i	i	i	i	54
COc1ccccc1-c1nc(-c2ccccn2)no1	61.7	78.0	66.0	i	96.1	i
Cc1onc(-c2ccccc2Cl)c1C(=O)Nc1ccc(CN2CCCC2)cc1	i	nt	nt	i	i	i
CCOC(=O)c1oc2ccccc2c1CN1CCN(C)CC1	i	nt	nt	i	86	i
O=C(Nc1ccccc1)c1cc(C2CCCN(C(=O)C3CC3)C2)on1 (stereo unspecified)	nt	84	76	nt	93	nt
CN(C)C(=O)[C@H]1[C@H](CO)[C@H]2Cn3c(ccc(C4=CCCCC4)c3=O)[C@@H]1N2Cc1ccccc1	nt	i	nt	nt	nt	nt
COc1ccc(NS(=O)(=O)c2ccc(-c3ccccn3)s2)cc1	nt	nt	i	-87	i	i
CCCCC(CCC(=O)O)(C(=O)OCC)c1csc(N)n1 (stereo unspecified)	i	nt	nt	i	73.4	i
CC(C)CNC(=O)NC(=O)COC(=O)C1CSC2(c3ccc(F)cc3)CCC(=O)N12 (stereo unspecified)	i	i	i	i	i	i
O=C(C[C@H]1CC[C@@H]2[C@H](COC[C@H](O)CN2C(=O)c2ccccc2)O1)Nc1ccc(-c2ccccc2)cc1	nt	i	nt	nt	nt	nt
CO[C@H]1CC[C@@H]2CCN(C)C(=O)[C@@H](C)[C@H](OC)CN(C)C(=O)c3cc(C#N)ccc3OC[C@@H]1O2	nt	i	nt	nt	nt	nt
CCC(=O)N1C[C@@H](C)[C@H](OC)CN(C)C(=O)c2ccc(NC(=O)Nc3cccc(F)c3)cc2OC[C@H]1C	nt	i	nt	nt	nt	nt
Cc1cc(C(=O)COC(=O)c2cccc(S(=O)(=O)N(C)C)c2)c(C)n1CC1CCCO1 (stereo unspecified)	i	i	i	nt	i	nt
O=C(C[C@@H]1CC[C@H](NC(=O)c2ccc3c(c2)OCO3)[C@@H](CO)O1)NCc1ccc(Oc2ccccc2)cc1	nt	i	nt	nt	nt	nt
O=C(CSc1ccc([N+](=O)[O-])cc1)Nc1ccccc1N1CCOCC1	i	i	i	nt	i	nt
S=C(NCCc1ccccc1)NN=C1CCCCCC1	i	i	i	i	i	67
COc1cccc(OCc2cc(C(=O)N(C)Cc3nc4ccccc4[nH]3)no2)c1	i	i	i	i	i	61
O=C1c2ccccc2C(=O)N1CCSc1ccccc1	i	nt	i	i	i	103
Cc1n[nH]c(C)c1CCc1nc2c3ccccc3nc(SCC(=O)Nc3ccccc3F)n2n1	i	nt	i	i	i	i
O=C(CC12CC3CC(CC(C3)C1)C2)Nc1ccc(C(=O)O)cc1	i	i	i	i	i	i
COc1ccc(C2=CC(=O)N(Nc3ccccc3)C2=O)cc1	nt	i	i	i	i	72
O=C1C(Cl)=C(N2CCN(c3ccccc3[N+](=O)[O-])CC2)C(=O)c2ccccc21	i	i	i	i	i	124.5
CC(=O)Oc1ccc2occ(-c3ccccc3)c2c1	i	i	i	i	54	i
SMILES	EBV LMP1 NFkB	LGR2 inh	TROY NFkB inh	HSF1 inh	TWEAK-Fn14 inh	HSF1 activator
C[C@H](CO)N1C[C@H](C)[C@H](CN(C)C(=O)Nc2cccc3ccccc23)OCCCC[C@H](C)Oc2ccc(NS(=O)(=O)c3cccs3)cc2C1=O	nt	i	nt	nt	nt	nt
CCOc1ccc(CCNC(=O)CCn2ccc3cc(S(=O)(=O)N4CCCC4)ccc32)cc1	72	i	i	i	i	i
COc1ccc(S(=O)(=O)N(C)C[C@@H]2Oc3ccc(NC(=O)NC4CCCCC4)cc3C(=O)N([C@@H](C)CO)C[C@@H]2C)cc1	nt	i	nt	nt	nt	nt
CC[C@H](C)[C@H]1O[C@]2(CC[C@@H]1C)C[C@@H]1C[C@@H](CC=C(C)[C@@H](O[C@H]3C[C@H](OC)[C@@H](O[C@H]4C[C@H](OC)[C@@H](O)[C@H](C)O4)[C@H](C)O3)[C@@H](C)C=CC=C3CO[C@@H]4[C@H](O)C(C)=C[C@@H](C(=O)O1)[C@]34O)O2	i	nt	i	nt	100	nt
C[C@H]1CCCCO[C@H](CN(C)C(=O)c2ccccc2)[C@@H](C)CN([C@@H](C)CO)C(=O)c2cc(NS(=O)(=O)c3ccc(F)cc3)ccc2O1	nt	i	nt	nt	nt	nt
COc1ccc(NC(=O)CN(C)C(=O)c2ccc(N3CCCCCC3)c([N+](=O)[O-])c2)cc1	i	i	i	i	i	66.6
COc1ccccc1CNC(=O)c1oc2ccc(S(=O)(=O)N3CCOCC3)cc2c1C	i	i	i	i	52.1	i
CC(C)NC(=O)N1CC2(C1)[C@@H](c1ccccc1)[C@@H](CO)N2C(=O)c1ccccn1	nt	i	nt	nt	nt	nt
CN(C)c1ccc(NS(=O)(=O)c2cc(Cl)ccc2Cl)cc1	i	i	i	-56	i	i
